According to PubChem BioAssay (NCATS):
“And” between values parts separate entries of the source, which are not always exact repeats. Identical values can stand only once. Results filed as inconclusive are left out. The source made the active and inactive calls. Unless noted, calls follow the shape of the dose curve; as a rule, active = well fitted curve in the direction sought with a large enough effect; inconclusive = small, poorly fitted or top-dose-only effect, or another doubt; inactive = no such curve, though single readings can be large; an effect the other way counts as inactive or inconclusive.

Columns and labels:
[1] = qHTS for inhibitors of adenylyl cyclases using a fission yeast platform: a pilot screen against the NCATS LOPAC library (AID 1347410)
In short: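 GFP from fbp1-GFP reporter, read by Acumen laser cytometry, indicates AC inhibition in fission yeast expressing AC9, GNAS and PDE4D2. Cells grown 18 h in the dark at 30C with compounds, final up to 57 uM.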

[2] = qHTS to identify inhibitors of the type 1 interferon - major histocompatibility complex class I in skeletal muscle: primary screen against the NCATS Mechanism Interrogation Plate v5.0 (MIPE) Libary (AID 1347411); also: nearly all actives have a fitted effect of over 65% in size; also: potency is read from the fitted curve at half-maximal effect
In short: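 Immortalized human myoblasts (C25cl48) with HiBit knocked into endogenous HLA-B*08:01 were stimulated with 4 ng/ml IFN-beta and given compounds in 11-point 1:3 titration from 46 uM. After 24 h at 37 C, lytic HiBiT luminescence was read.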

[3] = Validation qHTS assay for inhibitors of Activation Induced Cytidine Deaminase (AID): UDG Counterscreen signal (AID 1347427)
In short: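 Counterscreen read of UDG activity (2 U/mL, 4/3x) in the FRET deamination format with AID (1 uM, 4/3x), DJC20/DJC23 substrates (250 nM, 4x), 4 h at room temperature. NaOH stop, fluorescence at 560 ex/665 em.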

[4] = target: Single-stranded DNA cytosine deaminase (Homo sapiens) (UniProt Q9GZX7); experiment: Validation qHTS assay for inhibitors of Activation Induced Cytidine Deaminase (AID): AID signal (AID 1347429)
Chain of Single-stranded DNA cytosine deaminase (Homo sapiens) (Q9GZX7 whole entry, looked up): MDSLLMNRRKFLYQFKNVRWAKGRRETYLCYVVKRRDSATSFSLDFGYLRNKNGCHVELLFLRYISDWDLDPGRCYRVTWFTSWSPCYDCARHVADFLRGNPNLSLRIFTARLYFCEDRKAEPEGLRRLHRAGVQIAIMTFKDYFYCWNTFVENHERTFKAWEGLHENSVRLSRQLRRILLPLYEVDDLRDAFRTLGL
In short: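 FRET deamination assay: 1 uM AID (4/3x stock) with UDG, compound up to 114 uM, then 250 nM DJC20/DJC23 substrate (4x stock) for 4 hr at room temperature. NaOH added, 30 min; fluorescence read 540/590 nm.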

[5] = target: Calcium and integrin-binding protein 1 (Homo sapiens) (UniProt Q99828); experiment: Validation qHTS for Identification of Calcium Integrin Binding protein 1 (CIB1) Competitor (AID 1508618)
Chain of Calcium and integrin-binding protein 1 (Homo sapiens) (Q99828 whole entry, looked up): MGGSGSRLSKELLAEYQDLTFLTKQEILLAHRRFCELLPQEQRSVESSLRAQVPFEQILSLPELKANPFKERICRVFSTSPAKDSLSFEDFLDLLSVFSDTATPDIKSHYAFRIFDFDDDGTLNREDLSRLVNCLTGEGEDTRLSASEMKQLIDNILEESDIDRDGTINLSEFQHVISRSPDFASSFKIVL
In short: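 Displacement of FITC-alphaIIb peptide (100 nM) from CIB1-GST (1 uM) is monitored by polarization in quantitative HTS format; buffer carries 5 mM CaCl2 and 125 mM NaCl at pH 7.4, incubations are at room temperature.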

[6] = target: Calcium and integrin-binding protein 1 (Homo sapiens) (UniProt Q99828); experiment: Primary qHTS for Identification of Calcium Integrin Binding Protein 1 (CIB1) Competitor (AID 1508620);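 also: GST tagged CIB1 binding a fluorescein labelled alphaIIb integrin peptide tracer; top concentration of the series differs between compounds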
In short: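 Fluorescence polarization competition: GST-tagged CIB1 (1 uM final) preincubated with compound 15 min at room temperature, then FITC-labelled alphaIIb peptide (100 nM final) added. After 15 min at room temperature, polarization read at Ex 480/Em 540.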

[7] = Primary qHTS for small molecule stabilizers of the endoplasmic reticulum resident proteome: Secreted ER Calcium Modulated Protein (SERCaMP) assay (AID 1508630)
In short: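 GLuc-SERCaMP-expressing SH-SY5Y cells, pretreated 16 h with compound, are challenged with thapsigargin to empty ER calcium stores; after 4 h, coelenterazine is added directly to the medium and luminescence is imaged.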

[8] = target: Cytochrome P450 2C9 (Homo sapiens) (UniProt P11712); experiment: Cytochrome P450 family 2 subfamily C member 9 (CYP2C9) small molecule antagonists: luciferase biochemical (cell-free) qHTS assay (AID 1645842; active = well fitted curve in the direction sought with a large enough effect in the repeat runs; an effect the other way counts as inactive or inconclusive; also: nearly all actives have a fitted effect of over 55% in size; also: potency is read from the fitted curve at half-maximal effect)
Chain of Cytochrome P450 2C9 (Homo sapiens) (P11712 whole entry, looked up): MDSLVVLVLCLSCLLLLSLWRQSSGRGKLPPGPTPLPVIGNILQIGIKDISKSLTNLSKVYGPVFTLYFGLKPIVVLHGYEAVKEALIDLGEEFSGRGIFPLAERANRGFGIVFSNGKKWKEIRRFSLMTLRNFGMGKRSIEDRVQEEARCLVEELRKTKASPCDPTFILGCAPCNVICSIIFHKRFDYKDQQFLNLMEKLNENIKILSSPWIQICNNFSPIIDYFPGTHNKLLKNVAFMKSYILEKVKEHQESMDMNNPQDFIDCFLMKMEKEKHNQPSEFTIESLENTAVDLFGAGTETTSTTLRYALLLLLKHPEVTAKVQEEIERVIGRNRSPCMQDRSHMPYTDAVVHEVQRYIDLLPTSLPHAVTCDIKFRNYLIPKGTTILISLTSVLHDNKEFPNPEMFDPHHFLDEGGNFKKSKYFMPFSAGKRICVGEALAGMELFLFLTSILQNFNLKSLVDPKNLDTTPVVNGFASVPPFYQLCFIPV
In short: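 Luminescence, after 20 min with luciferin detection reagent, reflected CYP2C9 turnover during a 1 h NADPH-driven reaction at 37C. Enzyme-substrate mix contained 0.4% bovine serum albumin and was preincubated with compound 10 min at room temperature.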

[9] = target: Papain (Carica papaya) (UniProt P00784); experiment: Primary qHTS assay for inhibitors of the protease papain (AID 1645873);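 also: papain turnover of Z-FR-AMC read as the AMC fluorescence gain over 10 min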; also: potency is read from the fitted curve at half-maximal effect
Chain of Papain (Carica papaya) (P00784 whole entry, looked up): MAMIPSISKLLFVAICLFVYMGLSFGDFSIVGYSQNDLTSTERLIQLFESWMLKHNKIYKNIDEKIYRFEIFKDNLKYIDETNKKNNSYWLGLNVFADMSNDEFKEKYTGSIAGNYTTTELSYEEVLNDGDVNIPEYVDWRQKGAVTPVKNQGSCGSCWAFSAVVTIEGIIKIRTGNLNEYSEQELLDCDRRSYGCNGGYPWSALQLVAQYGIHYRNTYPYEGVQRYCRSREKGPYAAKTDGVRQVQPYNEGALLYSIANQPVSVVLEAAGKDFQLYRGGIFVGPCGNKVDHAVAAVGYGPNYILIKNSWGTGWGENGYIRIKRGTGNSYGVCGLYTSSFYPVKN

[10] = target: N-terminal Xaa-Pro-Lys N-methyltransferase 1 (Homo sapiens) (UniProt Q9BV86); experiment: Confirmatory qHTS for Inhibitors of N-terminal methyltransferase 1 (NTMT1): MTaseGlo Assay (AID 1645874); also: potency is read from the fitted curve at half-maximal effect; nearly all actives have a fitted effect of over 65% in size
Chain of N-terminal Xaa-Pro-Lys N-methyltransferase 1 (Homo sapiens) (Q9BV86 whole entry, looked up): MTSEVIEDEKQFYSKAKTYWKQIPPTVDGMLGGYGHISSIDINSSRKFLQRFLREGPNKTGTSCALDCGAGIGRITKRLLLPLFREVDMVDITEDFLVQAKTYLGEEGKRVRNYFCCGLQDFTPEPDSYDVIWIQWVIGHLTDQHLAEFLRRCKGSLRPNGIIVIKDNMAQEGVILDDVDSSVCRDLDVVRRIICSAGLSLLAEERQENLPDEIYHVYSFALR
In short: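 Preincubation of NTMT1 (125 nM) plus SAM (100 uM) with test compounds lasted 15 min; methylation of 1 uM SPKRIA then proceeded 30 min in the dark at room temperature. Luciferase signal reported SAH produced.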

[11] = Primary qHTS for inhibitors of La Crosse Virus (LACV) - induced cell death in SH-SY5Y cells (AID 1508616);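 also: top concentration of the series differs between compounds; higher means more rescue of cells from virus-induced death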
In short: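 SH-SY5Y cells (6000/well) plated 24 h, then given compounds by pin transfer and LACV at 0.01 MOI for 6 days at 37C. Viability measured by ATPLite luminescence, normalized to infected DMSO and uninfected DMSO.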

[12] = target: Protein phosphatase 1D (Homo sapiens) (UniProt O15297); experiment: RapidFire Mass Spectrometry qHTS Assay for Modulators of WT P53-Induced Phosphatase 1 (WIP1) (AID 1347424);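 also: amount of dephosphorylated VEPPL-S-QETFS peptide product formed by WIP1; series mostly up to about 63 µM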
Chain of Protein phosphatase 1D (Homo sapiens) (O15297 whole entry, looked up): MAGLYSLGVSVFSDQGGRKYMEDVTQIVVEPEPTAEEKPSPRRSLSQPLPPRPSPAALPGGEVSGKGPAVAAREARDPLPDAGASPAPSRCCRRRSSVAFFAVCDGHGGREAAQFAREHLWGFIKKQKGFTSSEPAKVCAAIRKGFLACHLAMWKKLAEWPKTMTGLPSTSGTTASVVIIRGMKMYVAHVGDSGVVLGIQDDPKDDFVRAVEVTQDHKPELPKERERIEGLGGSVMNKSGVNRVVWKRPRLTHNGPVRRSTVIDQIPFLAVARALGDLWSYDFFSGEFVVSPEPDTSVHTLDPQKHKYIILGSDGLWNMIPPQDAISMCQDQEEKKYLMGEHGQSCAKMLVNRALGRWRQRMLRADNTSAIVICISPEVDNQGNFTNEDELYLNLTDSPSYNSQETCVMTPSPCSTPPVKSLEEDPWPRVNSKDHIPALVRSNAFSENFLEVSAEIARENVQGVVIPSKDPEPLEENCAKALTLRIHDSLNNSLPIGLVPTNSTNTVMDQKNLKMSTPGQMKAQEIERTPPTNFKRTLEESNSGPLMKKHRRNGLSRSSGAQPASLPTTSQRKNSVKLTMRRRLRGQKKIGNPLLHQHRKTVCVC
In short: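 10 nM WIP1 preincubated with compounds 1 hr at room temperature in pH 7.5 Tris buffer with 30 mM MgCl2, 1 mM TCEP; 2 uM VEPPL-pS-QETFS phosphopeptide for 5 min, formic acid quench; dephosphorylated product quantified by RapidFire MS against labelled standard.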

[13] = target: Protein phosphatase 1D (Homo sapiens) (UniProt O15297); experiment: Rhodamine-PBP qHTS Assay for Modulators of WT P53-Induced Phosphatase 1 (WIP1) (AID 1347425)
In short: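 5 nM WIP1 + 10 uM Rh-PBP, 50 mM Tris pH 7.5, 30 mM MgCl2, 1 mM TCEP, 0.1 mM EGTA, BSA; cpds pinned, 1 hr RT; + 10 uM phosphopeptide; fluorescence 1-min reads x 11 min; delta = f1 - f0.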

[14] = A High-Content qHTS Against Drug Library for the Identification of Small Molecules that Inhibit DYT1 Early Onset Primary Dystonia-Associated Cell Pathology (AID 1645839; calls by dose curve; also: series mostly up to about 46 µM)
In short: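 Flp-In T-REx 293 cells with tetracycline-inducible EGFP-delE hTOR1A (WT EGFP-hTOR1A as reference), 800 cells/well; compound added with tetracycline, 48 h at 37 C. Fixed, permeabilized cells imaged; %pathology (punctate TorsinA) primary, cell count counterscreen.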

[15] = target: Cytochrome P450 2D6 (Homo sapiens) (UniProt P10635); experiment: Cytochrome P450 family 2 subfamily D member 6 (CYP2D6) small molecule antagonists: luciferase biochemical (cell-free) qHTS assay (AID 1645840; active = well fitted curve in the direction sought with a large enough effect in the repeat runs; an effect the other way counts as inactive or inconclusive; also: nearly all actives have a fitted effect of over 55% in size; also: potency is read from the fitted curve at half-maximal effect)
Chain of Cytochrome P450 2D6 (Homo sapiens) (P10635 whole entry, looked up): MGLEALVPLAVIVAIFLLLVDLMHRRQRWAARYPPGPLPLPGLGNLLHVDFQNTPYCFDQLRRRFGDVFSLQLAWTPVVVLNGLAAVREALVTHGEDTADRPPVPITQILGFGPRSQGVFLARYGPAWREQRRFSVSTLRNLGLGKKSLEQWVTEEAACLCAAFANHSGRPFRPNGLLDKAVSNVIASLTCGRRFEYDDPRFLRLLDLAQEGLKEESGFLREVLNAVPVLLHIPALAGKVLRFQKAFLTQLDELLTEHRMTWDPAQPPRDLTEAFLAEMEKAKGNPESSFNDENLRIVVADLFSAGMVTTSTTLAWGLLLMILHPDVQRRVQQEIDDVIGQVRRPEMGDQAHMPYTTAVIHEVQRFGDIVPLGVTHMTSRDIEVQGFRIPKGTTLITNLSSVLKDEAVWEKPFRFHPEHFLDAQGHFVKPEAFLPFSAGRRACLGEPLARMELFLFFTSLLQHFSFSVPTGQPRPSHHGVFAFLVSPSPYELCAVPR
In short: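 P450-Glo luminescent screen: recombinant CYP2D6 enzyme–proluciferin substrate mix preincubated with compound 10 min at room temperature, then NADPH regeneration added for 1 h at room temperature. Detection reagent added for 20 min; luciferin light read as relative luminescence units.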

Measured: Potency

COc1cc2ncnc(Nc3cccc(Cl)c3)c2cc1OC
inactive: [1] | [3] | [4] | [5] | [6] | [7] | [9]
active: [2] 29.4 µM | [8] 8.49 µM | [10] 12.6 µM

O=C(O)C1CCCN(CCC=C(c2ccccc2)c2ccccc2)C1 (stereo not drawn)
inactive: [1] | [2] | [3] | [4] | [11] | [5] | [6] | [9]

CNS(=O)(=O)CCc1ccc2[nH]cc(C3CCN(C)CC3)c2c1
not listed: [2] | [3] | [4] | [10] | [15]
inactive: all other assays above

CC(N)C12CC3CC(CC(C3)C1)C2 (stereo not drawn)
not listed: [1] | [3] | [4] | [5] | [9] | [10]
inactive: all other assays above

Nc1nc(N)c2nc(CNc3ccc(C(=O)NC(CCC(=O)O)C(=O)O)cc3)cnc2n1 (stereo not drawn)
active: [9] 3.55 µM
inactive: [1] | [2] | [3] | [4] | [11] | [6] | [7]

CCCOc1ccc(C(=O)OCCN(CC)CC)cc1N
active: [15] 6.17 µM and 6.74 µM
inactive: [2] | [12] | [13] | [11] | [6] | [7] | [14] | [8]

Cc1nnc(NS(=O)(=O)c2ccc(N)cc2)s1
inactive: [2] | [12] | [13] | [11] | [6] | [7] | [14] | [15]
active: [8] 17.4 µM

CC(C)OC(=O)C(C(=O)OC(C)C)=C1SC=CS1
inactive: [2] | [12] | [13] | [11] | [6] | [7] | [14]

Cc1ccc(S(=O)(=O)N[C@@H](Cc2ccccc2)C(=O)CCl)cc1
inactive: [1] | [3] | [4] | [6] | [9]

CCCCS(=N)(=O)CCC(N)C(=O)O (stereo not drawn)
not listed: [8] | [10] | [12] | [13] | [14] | [15]
inactive: all other assays above

C[C@@H]1CN(c2c(F)c(N)c3c(=O)c(C(=O)O)cn(C4CC4)c3c2F)C[C@H](C)N1
not listed: [1] | [3] | [4] | [5] | [9] | [10]
inactive: all other assays above

CCN1CCCC1CNC(=O)c1cc(S(N)(=O)=O)ccc1OC (stereo not drawn)
inactive: [1] | [3] | [4] | [11] | [5] | [6] | [7] | [9]

CCC(C)(C)c1ccc(CC(C)CN2C[C@@H](C)O[C@@H](C)C2)cc1 (stereo partly drawn)
inactive: [2] | [12] | [13] | [11] | [6] | [7] | [14]
active: [15] 4.9 µM

NC(=O)c1ccc2[nH]ccc2c1
inactive: [1] | [2] | [3] | [4] | [5] | [6] | [7] | [9]

CC1=C(C(=O)O)N2C(=O)[C@@H](NC(=O)C(N)c3ccccc3)[C@H]2SC1 (stereo partly drawn)
inactive: [1] | [3] | [4] | [11] | [5] | [6] | [7] | [9]

COc1cc(NCc2ccc3nc(N)nc(N)c3c2C)cc(OC)c1OC
inactive: [12] | [13] | [11] | [6] | [14]
active: [2] 26.2 µM | [15] 6.92 µM | [8] 12.3 µM

C#CCN[C@@H]1CCc2ccccc21
inactive: [2] | [12] | [13] | [11] | [6] | [14] | [8]

CCCCOc1ccc(CC(=O)NO)cc1
inactive: [2] | [12] | [13] | [11] | [6]
active: [15] 12.3 µM | [8] 17.4 µM

CCOC(=O)[C@H](CCc1ccccc1)N[C@H]1CS[C@H](c2cccs2)CN(CC(=O)O)C1=O
inactive: [2] | [12] | [13] | [11] | [6] | [14] | [15] | [8]

O=S(=O)(c1cccc2cnccc12)N1CCCNCC1
inactive: [2] | [12] | [13] | [11] | [6] | [14] | [8]

Nc1[nH]c(=O)ncc1F
inactive: [2] | [12] | [13] | [11] | [6] | [14] | [15] | [8]

CCOC(=O)c1ccc(C#Cc2ccc3c(c2)C(C)(C)CCS3)nc1
not listed: [1] | [3] | [4] | [5] | [9] | [10]
inactive: all other assays above

CC(C)(C#N)c1cc(Cn2cncn2)cc(C(C)(C)C#N)c1
active: [8] 6.17 µM
inactive: [2] | [12] | [13] | [11] | [6] | [14] | [15]

OC(Cn1cncn1)(Cn1cncn1)c1ccc(F)cc1F
inactive: [2] | [12] | [13] | [11] | [6] | [14]
